Set-up in all cases: scale not given: direction of the effect not stated beside the values
In experiment [1] the target is Protein translocase subunit SecA (Escherichia coli (strain K12)) (UniProt P10408). Nature of the experiment: Assay to Identify E. coli SecA ATPase Inhibitors. The format is functional. Conditions: 30 µM.
In experiment [2] the target is T1, Ubiquitin-activating enzyme e1, putative (Leishmania donovani (strain BPK282A1)) (UniProt E9BSI1).
T1 sequence (whole entry): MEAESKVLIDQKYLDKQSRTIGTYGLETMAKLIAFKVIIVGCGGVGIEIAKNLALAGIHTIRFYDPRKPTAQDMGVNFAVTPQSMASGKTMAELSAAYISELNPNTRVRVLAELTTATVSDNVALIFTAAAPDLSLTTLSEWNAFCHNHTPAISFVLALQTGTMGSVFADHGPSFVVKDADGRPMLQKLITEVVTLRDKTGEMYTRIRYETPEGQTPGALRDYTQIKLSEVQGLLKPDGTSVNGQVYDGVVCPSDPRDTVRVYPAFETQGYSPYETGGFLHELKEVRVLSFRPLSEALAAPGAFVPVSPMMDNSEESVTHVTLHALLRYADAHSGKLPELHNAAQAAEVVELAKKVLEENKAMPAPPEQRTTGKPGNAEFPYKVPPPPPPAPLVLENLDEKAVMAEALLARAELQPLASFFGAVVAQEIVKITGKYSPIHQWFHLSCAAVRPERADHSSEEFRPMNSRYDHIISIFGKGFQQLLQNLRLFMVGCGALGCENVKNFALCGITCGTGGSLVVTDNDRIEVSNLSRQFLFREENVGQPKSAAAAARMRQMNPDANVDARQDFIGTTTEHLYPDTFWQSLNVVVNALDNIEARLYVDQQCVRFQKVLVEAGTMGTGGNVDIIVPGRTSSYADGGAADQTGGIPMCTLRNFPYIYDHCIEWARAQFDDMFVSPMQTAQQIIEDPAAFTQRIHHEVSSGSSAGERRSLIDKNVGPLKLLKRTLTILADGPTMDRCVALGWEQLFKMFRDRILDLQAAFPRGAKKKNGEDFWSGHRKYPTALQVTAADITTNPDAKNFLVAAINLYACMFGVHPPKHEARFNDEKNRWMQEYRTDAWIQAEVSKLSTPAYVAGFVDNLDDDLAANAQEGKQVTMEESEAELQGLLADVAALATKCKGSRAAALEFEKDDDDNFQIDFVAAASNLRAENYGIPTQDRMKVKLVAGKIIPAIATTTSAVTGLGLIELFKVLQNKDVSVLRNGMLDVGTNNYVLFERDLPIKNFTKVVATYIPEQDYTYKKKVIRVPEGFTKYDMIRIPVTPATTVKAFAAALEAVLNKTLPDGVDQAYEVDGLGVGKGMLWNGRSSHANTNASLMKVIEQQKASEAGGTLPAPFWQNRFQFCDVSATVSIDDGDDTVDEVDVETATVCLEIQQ
Put plainly: Leishmania donovani Ubiquitin Activating Enzyme (LdE1). It counts as functional. Conditions: 30 µM.

Experiment [3] concerns the target AMP-activated protein kinase, AMPK (Homo sapiens) (UniProt P54646+O43741+P54619+Q9UGJ0+Q9Y478+Q13131+Q9UGI9). Put plainly: AMP-dependent Kinase enzyme assay. An in vitro enzyme assay that detects ADP turnover that is directly proportional to AMPK activity. This uses naive AMPK that is activated during the assay with MK-8722. The format is functional. Conditions: 30 µM.

Experiment [4] concerns the target Sialic acid-binding Ig-like lectin 9 (Homo sapiens) (UniProt Q9Y336). Put plainly: Hs-Siglec9 ALPHAscreen SOP 20170721. The following applies: 10 µM. On the technique in general: Alpha assays give light when donor and acceptor beads are brought close together.
Another experiment deals with Trypanosoma cruzi. Put plainly: Trypanosoma cruzi phosphomannomutase and mannose-1-phosphate guanylyltransferase assay. Conditions: 10 µM. It counts as functional.
The target of experiment [5] is T2, Arginase-2, mitochondrial (Homo sapiens) (UniProt P78540).
T2 sequence (whole entry): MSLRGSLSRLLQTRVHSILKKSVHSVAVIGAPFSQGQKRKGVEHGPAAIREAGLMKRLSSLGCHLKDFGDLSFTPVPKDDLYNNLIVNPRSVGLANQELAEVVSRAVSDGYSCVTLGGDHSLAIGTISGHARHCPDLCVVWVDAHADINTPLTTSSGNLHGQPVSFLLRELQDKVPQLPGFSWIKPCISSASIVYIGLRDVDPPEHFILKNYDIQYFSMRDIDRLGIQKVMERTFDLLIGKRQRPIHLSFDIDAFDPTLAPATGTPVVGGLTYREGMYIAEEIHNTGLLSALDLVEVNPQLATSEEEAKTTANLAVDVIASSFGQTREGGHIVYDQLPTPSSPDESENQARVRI
Nature of the experiment: in vitro enzyme assay to detect the production of urea directly proportional to the activity of Arginase II. Note: in the data most compounds retested in dose-response had high values. The format is functional. The following applies: 33.3 µM.

In experiment [6] the target is T3, Proteasome subunit beta (Trypanosoma cruzi) (UniProt O96673).
T3 sequence (whole entry): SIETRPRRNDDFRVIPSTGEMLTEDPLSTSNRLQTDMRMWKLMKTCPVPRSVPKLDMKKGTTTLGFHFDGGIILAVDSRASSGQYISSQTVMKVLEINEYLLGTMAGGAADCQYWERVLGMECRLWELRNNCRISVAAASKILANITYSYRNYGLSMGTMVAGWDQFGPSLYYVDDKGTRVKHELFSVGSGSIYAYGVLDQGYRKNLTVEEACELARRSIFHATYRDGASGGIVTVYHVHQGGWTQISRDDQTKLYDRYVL
Nature of the experiment: Trypanosoma cruzi proteasome chymotrypsin-like activity (TcProtChymo) assay. Note: in the data most compounds retested in dose-response had high values. The format is functional. Conditions: 9.37 µM.

The species entered for another experiment is Homo sapiens. Put plainly: To identify inhibition of the IFN signalling (Jak-Stat) pathway via expression of an eGFP reporter gene under the control of an IFN-stimulated response element (ISRE) containing MxA promoter. The format is functional. Conditions: 30 µM. On the technique in general: Reporter assays use an easily measured gene product as a stand-in for the process of interest.

Experiment [7] addresses T4, Tyrosyl-tRNA synthetase, putative (Trypanosoma cruzi (strain CL Brener)) (UniProt Q4DSP6).
T4 sequence (whole entry): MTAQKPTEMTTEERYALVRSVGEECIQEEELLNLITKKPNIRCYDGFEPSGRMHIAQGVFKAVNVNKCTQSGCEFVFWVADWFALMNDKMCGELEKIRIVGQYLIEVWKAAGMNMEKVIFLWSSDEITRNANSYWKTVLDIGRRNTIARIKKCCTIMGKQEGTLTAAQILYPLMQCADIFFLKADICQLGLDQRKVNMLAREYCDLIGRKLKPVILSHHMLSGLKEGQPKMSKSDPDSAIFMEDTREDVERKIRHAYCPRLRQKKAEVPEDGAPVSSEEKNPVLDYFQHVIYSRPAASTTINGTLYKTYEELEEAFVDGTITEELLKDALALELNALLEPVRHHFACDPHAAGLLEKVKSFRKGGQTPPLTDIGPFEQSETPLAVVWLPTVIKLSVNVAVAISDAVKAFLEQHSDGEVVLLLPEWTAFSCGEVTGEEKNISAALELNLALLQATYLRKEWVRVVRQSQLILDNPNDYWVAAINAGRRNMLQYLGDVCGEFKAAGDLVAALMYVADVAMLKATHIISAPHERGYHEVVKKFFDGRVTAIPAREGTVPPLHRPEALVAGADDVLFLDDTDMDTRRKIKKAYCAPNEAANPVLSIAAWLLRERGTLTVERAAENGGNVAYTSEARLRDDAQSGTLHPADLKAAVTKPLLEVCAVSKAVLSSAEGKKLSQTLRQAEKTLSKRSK
Put plainly: Trypanosoma cruzi tyrosyl tRNA synthetase (TcYRS) _High Tyrosine SOP. Note: in the data most compounds retested in dose-response had high values. Conditions: 30 µM. The format is functional.

In experiment [8] the target is T4, Tyrosyl-tRNA synthetase, putative (Trypanosoma cruzi (strain CL Brener)). Put plainly: Trypanosoma cruzi tyrosyl tRNA synthetase (TcYRS) SOP. The format is functional. The following applies: 30 µM.
Experiment [9] addresses Chromo domain-containing protein 1 (Saccharomyces cerevisiae (strain ATCC 204508 / S288c) (Baker's yeast)) (UniProt P32657). Nature of the experiment: ScCHD-1 Enzyme Inhibition Assay. Note: in the data most compounds retested in dose-response had high values. It counts as functional. Conditions: 30 µM.

For some of these results: Results with a measured potency or affinity are listed apart.

Sequence of Sialic acid-binding Ig-like lectin 9 (Homo sapiens) (Q9Y336 whole entry): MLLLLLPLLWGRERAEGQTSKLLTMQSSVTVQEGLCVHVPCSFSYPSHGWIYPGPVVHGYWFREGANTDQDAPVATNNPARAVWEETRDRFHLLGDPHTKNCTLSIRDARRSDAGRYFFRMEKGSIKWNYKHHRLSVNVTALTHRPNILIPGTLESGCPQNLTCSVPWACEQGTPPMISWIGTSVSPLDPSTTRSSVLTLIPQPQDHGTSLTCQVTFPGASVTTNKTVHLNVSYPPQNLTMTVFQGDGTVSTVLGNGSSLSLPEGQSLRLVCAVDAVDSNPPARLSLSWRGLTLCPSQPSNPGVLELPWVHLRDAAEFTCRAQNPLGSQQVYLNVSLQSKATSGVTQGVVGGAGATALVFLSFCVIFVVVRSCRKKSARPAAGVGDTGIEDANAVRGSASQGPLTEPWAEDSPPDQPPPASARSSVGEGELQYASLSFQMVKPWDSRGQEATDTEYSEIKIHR
Sequence of Chromo domain-containing protein 1 (Saccharomyces cerevisiae (strain ATCC 204508 / S288c) (Baker's yeast)) (P32657 whole entry, the tested form may be a part): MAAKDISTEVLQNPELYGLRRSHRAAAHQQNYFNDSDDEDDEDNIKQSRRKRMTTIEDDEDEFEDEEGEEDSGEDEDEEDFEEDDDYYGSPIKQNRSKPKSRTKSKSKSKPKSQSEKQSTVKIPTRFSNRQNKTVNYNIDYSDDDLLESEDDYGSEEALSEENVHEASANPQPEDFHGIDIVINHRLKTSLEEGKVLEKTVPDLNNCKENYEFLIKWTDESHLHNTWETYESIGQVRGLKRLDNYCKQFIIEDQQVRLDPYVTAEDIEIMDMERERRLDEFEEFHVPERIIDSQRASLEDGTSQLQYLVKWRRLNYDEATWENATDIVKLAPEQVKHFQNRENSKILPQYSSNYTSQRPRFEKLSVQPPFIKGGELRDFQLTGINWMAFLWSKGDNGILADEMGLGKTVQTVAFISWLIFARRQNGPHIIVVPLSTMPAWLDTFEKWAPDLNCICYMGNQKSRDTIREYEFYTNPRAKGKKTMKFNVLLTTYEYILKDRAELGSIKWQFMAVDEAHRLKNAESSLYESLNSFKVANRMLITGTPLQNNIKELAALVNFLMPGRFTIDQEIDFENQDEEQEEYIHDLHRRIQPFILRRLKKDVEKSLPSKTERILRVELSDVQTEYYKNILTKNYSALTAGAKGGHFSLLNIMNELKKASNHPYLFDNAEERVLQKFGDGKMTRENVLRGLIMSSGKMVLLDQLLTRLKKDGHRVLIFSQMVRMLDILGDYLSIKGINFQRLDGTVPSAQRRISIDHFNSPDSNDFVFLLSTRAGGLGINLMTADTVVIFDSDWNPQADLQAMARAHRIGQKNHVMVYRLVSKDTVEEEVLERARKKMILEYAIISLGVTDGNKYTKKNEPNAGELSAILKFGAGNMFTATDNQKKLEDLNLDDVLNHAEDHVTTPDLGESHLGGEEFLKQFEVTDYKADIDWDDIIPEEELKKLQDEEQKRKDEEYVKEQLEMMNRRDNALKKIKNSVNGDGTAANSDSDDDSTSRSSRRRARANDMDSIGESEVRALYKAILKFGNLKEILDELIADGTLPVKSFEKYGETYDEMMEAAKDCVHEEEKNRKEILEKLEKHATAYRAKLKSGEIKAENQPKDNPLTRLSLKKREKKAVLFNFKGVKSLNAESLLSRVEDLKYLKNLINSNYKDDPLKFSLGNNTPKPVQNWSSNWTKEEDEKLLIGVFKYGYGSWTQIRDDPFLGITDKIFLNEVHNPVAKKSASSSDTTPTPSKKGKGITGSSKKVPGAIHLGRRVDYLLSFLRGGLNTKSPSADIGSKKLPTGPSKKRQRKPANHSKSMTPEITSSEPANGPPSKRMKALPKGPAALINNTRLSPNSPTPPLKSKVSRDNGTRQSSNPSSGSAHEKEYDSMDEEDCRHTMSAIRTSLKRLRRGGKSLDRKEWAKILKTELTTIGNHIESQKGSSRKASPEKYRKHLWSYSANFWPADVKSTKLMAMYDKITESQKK
Sequence of Protein translocase subunit SecA (Escherichia coli (strain K12)) (P10408 whole entry): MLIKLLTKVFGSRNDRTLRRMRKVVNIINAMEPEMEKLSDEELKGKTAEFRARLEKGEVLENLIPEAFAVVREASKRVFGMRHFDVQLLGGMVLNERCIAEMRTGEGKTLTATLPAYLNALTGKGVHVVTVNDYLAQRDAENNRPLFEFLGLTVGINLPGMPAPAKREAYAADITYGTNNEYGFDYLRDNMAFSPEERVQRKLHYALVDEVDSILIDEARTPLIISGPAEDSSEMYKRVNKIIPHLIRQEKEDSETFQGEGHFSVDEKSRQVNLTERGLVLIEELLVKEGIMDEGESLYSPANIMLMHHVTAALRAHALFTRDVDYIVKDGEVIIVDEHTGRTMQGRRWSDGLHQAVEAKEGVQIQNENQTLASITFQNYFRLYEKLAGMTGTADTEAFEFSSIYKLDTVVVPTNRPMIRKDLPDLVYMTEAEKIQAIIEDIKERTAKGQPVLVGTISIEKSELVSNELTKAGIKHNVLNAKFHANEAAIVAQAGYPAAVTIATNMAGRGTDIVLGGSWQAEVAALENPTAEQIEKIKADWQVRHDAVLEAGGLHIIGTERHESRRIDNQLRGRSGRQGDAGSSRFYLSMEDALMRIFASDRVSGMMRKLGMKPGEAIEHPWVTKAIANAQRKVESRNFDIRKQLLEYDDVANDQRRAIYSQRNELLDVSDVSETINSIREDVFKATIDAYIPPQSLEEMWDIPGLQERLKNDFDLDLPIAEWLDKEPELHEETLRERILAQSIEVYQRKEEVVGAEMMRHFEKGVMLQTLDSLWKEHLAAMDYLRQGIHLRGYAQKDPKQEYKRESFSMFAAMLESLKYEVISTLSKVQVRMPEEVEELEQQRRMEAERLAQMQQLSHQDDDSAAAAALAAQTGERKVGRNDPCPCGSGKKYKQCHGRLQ

In the case of `CN(C)C(=O)c1ccc2c(c1)N(C)C(CC(=O)NC(C)(C)CO)CO2` (stereo unspecified), the Percent Effect in experiment [1] is -8.01%; in experiment [2], -4.17%; in [3], -3.33%; in [4] it was 3.27%; in the experiment on Trypanosoma cruzi it was -2.82%; in experiment [5], -2.21%. Also, the Percent Effect is 10.7% in experiment [6]; -2.49% in the experiment listed under Homo sapiens; -2.1% in experiment [7]; -5.13% in experiment [8]; 0.823% in [9].

Regarding `Cn1ccc(C(=O)N2CCCC(Cc3cccc4ncccc34)C2)n1` (stereo unspecified), the Percent Effect in experiment [1] was -7.55%; in experiment [2], 14.9%; in experiment [3] it was -6.32%; in experiment [4], 5%; in the experiment with Trypanosoma cruzi, 4.74%; in [5] it was -4.41%. The Percent Effect is 7.33% in experiment [6]; 49.9% in the experiment listed under Homo sapiens; 3.23% in experiment [7]; -6.49% in experiment [8]; -12% in experiment [9].

Turning to `CC(C)(C)NC(=O)CNC(=O)CCc1ccccc1Br`, the Percent Effect in experiment [1] is -3.98%; in experiment [2], 15.3%; in [3], -5.91%; in [4], 3.62%; in the experiment on Trypanosoma cruzi, 4.37%; in experiment [5] it was 23.4%. Also, the Percent Effect in experiment [6] is 21.8%; in the experiment listed under Homo sapiens, -3.55%; in experiment [7] it was 6.32%; in experiment [8], 7.69%; in experiment [9] it was -2.98%.

Regarding `COc1ccc(CCN2CCCC2Cn2nc(C)nc2C)cc1` (stereo unspecified), the Percent Effect in experiment [1] is -3.93%; in [2], 10.1%; in experiment [3], -5.37%; in [4], -5.48%; in the experiment on Trypanosoma cruzi, -0.85%; in experiment [5], 6.46%. Further, the Percent Effect in [6] is 6.31%; in the experiment filed under Homo sapiens, 26.4%; in experiment [7], 6.4%; in experiment [8], 8.86%; in experiment [9], -5.44%.

Regarding `O=C(CN1CCCCC1Cn1cncn1)NCCc1ccc(F)cc1` (stereo unspecified), the Percent Effect in [1] is -0.868%; in experiment [2] it was 15.2%; in experiment [3], -4.02%; in experiment [4], -10.5%; with Trypanosoma cruzi, -6.89%; in experiment [5], -2.28%. For the same compound, the Percent Effect is 8.27% in [6]; 37.4% in the experiment filed under Homo sapiens; 8.37% in experiment [7]; 11.4% in experiment [8]; -9.46% in experiment [9].

As to `CCN(CC1CCOC1)C(=O)c1ccccc1N1CCOCC1` (stereo unspecified), the Percent Effect in experiment [1] was -3.71%; in experiment [2], 23.7%; in [3] it was -4.13%; in [4] it was -10.1%; in the experiment with Trypanosoma cruzi, -3.08%; in [5] it was 1.8%. Besides, the Percent Effect in [6] is 4.82%; in the experiment listed under Homo sapiens it was 12.3%; in [7], 5.42%; in [8], 11.1%; in experiment [9], -5.45%.

Consider `c1cnc(-c2nc(CN3CCCC(Cn4cncn4)C3)cs2)nc1` (stereo unspecified), for which the Percent Effect is -3.67% in experiment [1]; 8.11% in experiment [2]; -6.35% in [3]; 6.78% in [4]; -4.81% in the experiment with Trypanosoma cruzi; -0.802% in experiment [5]. Besides, the Percent Effect in experiment [6] is 11%; in the experiment listed under Homo sapiens it was 10.9%; in [7] it was 6.4%; in experiment [8] it was 6.17%; in experiment [9], -4.11%.

In the case of `CNC(=O)Nc1cc(-c2ccc(Br)cc2)nn1CCO`, the Percent Effect in experiment [1] is -6.67%; in [2], 10.5%; in experiment [3], 0.242%; in experiment [4], 1.93%; in the experiment on Trypanosoma cruzi, 5.94%; in [5], -16.6%. In addition, the Percent Effect was 3.16% in experiment [6]; -5.7% in the experiment filed under Homo sapiens; 4.25% in experiment [7]; 2.6% in [8]; -2.66% in [9].

With `CCCn1ccc(C(=O)N2CCC(C)CC2)n1`, the Percent Effect was -3.61% in [1]; 10.4% in experiment [2]; 1.17% in [3]; 5.81% in experiment [4]; 0.295% in the experiment on Trypanosoma cruzi; -44.1% in [5]. For the same compound, the Percent Effect in [6] is 6.49%; in the experiment filed under Homo sapiens, -8.22%; in experiment [7], 8.6%; in experiment [8], 18.5%; in experiment [9], -1.29%.

Consider `Cc1ccc(C(CNCc2cnn(C(C)C)c2)N2CCOCC2)s1` (stereo unspecified), for which the Percent Effect in [1] is -3.15%; in experiment [2], -2.7%; in experiment [3], -0.219%; in [4], -2.96%; with Trypanosoma cruzi, -0.391%; in experiment [5], -2.5%. Further, the Percent Effect in [6] was 11.1%; in the experiment filed under Homo sapiens it was -8.39%; in experiment [7], 4.95%; in [8], 1.22%; in experiment [9], -6.03%.

In the case of `Cc1nc(C2CCCN(C(=O)c3sccc3C3CC3)C2)no1` (stereo unspecified), the Percent Effect was -1.32% in experiment [1]; -1.39% in experiment [2]; -29% in [3]; -2.96% in [4]; -0.486% in the experiment on Trypanosoma cruzi; -0.442% in experiment [5]. The Percent Effect in [6] was 11.9%; in the experiment listed under Homo sapiens, 5.93%; in experiment [7], 0%; in experiment [8], 0%; in experiment [9] it was -0.247%.

These data come from ChEMBL document CHEMBL3988442, “University of Dundee, Small-Polar-MMV Screening Library” (2021).
